Inconclusive results are not listed. Calls of active or inactive are those of the source. How the source made its calls, unless noted: active means hit-call score of the fitted dose curve at least 0.9, where 1 is the maximum; inconclusive means response in the unintended direction; inactive means score below 0.9.
How the values were obtained:
[1] = Tanguay_ZF_120hpf_SOMI_legacy: (Legacy) Oregon State University Tanguay Lab 120 Hour Post-fertilization zebrafish Assay for Somite Malformation (AID 2283647)
Summary of the method: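 Read-out: presence or absence of somite malformation in 120 hpf larvae, gain-of-signal relative to DMSO baseline. Embryos lacked chorion (pronase, 4 hpf) and were exposed statically from 6 hpf at 28C; dead larvae not scored.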

[2] = Tanguay_ZF_120hpf_PFIN_legacy: (Legacy) Oregon State University Tanguay Lab 120 Hour Post-fertilization zebrafish Assay for Pectoral Fin Malformation (AID 2283648);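 further: each larva judged yes or no for fin defect by brightfield with dead larvae skipped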
Summary of the method: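 Pectoral fin malformation was recorded as a binary endpoint at 120 hpf in wild-type Tropical 5D larvae, which had been dechorionated and exposed statically from 6 hpf at 28C in 0.64% DMSO. Dead embryos were excluded.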

[3] = Tanguay_ZF_120hpf_CIRC_legacy: (Legacy) Oregon State University Tanguay Lab 120 Hour Post-fertilization zebrafish Assay for Circulatory Malformation (AID 2283651)
Summary of the method: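 Binary circulatory-malformation call at 120 hpf via brightfield imaging, relative to DMSO controls. Embryos (5D strain, chorion removed) received static, light-shielded exposure at 28C.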

[4] = Tanguay_ZF_120hpf_SWIM_legacy: (Legacy) Oregon State University Tanguay Lab 120 Hour Post-fertilization zebrafish Assay for Swim Bladder Malformation (AID 2283654);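 further: swim bladder malformation in each larva scored yes or no under brightfield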
Summary of the method: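 Scoring is binary for swim bladder defects at 120 hpf, by brightfield inspection of zebrafish larvae. Embryos were exposed singly from 6 hpf after pronase dechorionation, at 28C with 0.64% DMSO; mortality excluded scoring.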

[5] = Tanguay_ZF_120hpf_BRAI_legacy: (Legacy) Oregon State University Tanguay Lab 120 Hour Post-fertilization zebrafish Assay for Brain Malformation (AID 2283641)
Summary of the method: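 Wild-type 5D larvae, static waterborne exposure to 120 hpf, 28C, 0.64% v/v DMSO. Brightfield scoring of brain defects, binary; dead embryos excluded. Positive ctrl 5uM trimethyltin chloride.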

[6] = Tanguay_ZF_120hpf_CFIN_legacy: (Legacy) Oregon State University Tanguay Lab 120 Hour Post-fertilization zebrafish Assay for Caudal Fin Malformation (AID 2283649)
Summary of the method: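 Binary presence or absence of caudal fin malformation at 120 hpf, read by brightfield microscopy, with DMSO as baseline. Larvae came from 5D wild-type embryos exposed statically from 6 hpf at 28C after pronase dechorionation.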

[7] = Tanguay_ZF_120hpf_PIG_legacy: (Legacy) Oregon State University Tanguay Lab 120 Hour Post-fertilization zebrafish Assay for Pigmentation Malformation (AID 2283650)
Summary of the method: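 Pigment malformation recorded as a binary call at 120 hpf in zebrafish (Tropical 5D) exposed singly from 6 hpf after pronase dechorionation. Static, sealed, 28C exposure, 0.64% DMSO; mortality excludes scoring; positive-direction fit against DMSO.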

[8] = read-out: kallikrein-3 (KLK3), KLK3 (gene 354); experiment: LTEA_HepaRG_KLK3: Life Technologies and Expression Analysis (LTEA) Assay for kallikrein-3 (KLK3) using HepaRG (AID 2283652; active means hit-call score of the fitted dose curve at least 0.9, where 1 is the maximum; inactive means score below 0.9); conditions: mRNA level, 48 h; actives raise or lower the signal
Summary of the method: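 KLK3 transcript levels were measured by TaqMan qRT-PCR with normalisation to three housekeeping genes. HepaRG cultures received chemicals for 48 h at up to 100 uM (half-log, 8 points, 0.5% DMSO vehicle), fitted in both directions against DMSO.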

[9] = read-out: solute carrier (SLC22A6), SLC22A6 (gene 9356); experiment: LTEA_HepaRG_SLC22A6: Life Technologies and Expression Analysis (LTEA) Assay for solute carrier (SLC22A6) using HepaRG (AID 2283653; active means hit-call score of the fitted dose curve at least 0.9, where 1 is the maximum; inactive means score below 0.9); conditions: mRNA level, 48 h; actives raise or lower the signal
Summary of the method: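 Read-out is SLC22A6 transcript level by qRT-PCR, normalised to three housekeeping genes and fitted for gain or loss relative to 0.5% DMSO vehicle. Human HepaRG cells received chemicals at up to 100 uM for 48 h.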

Measured: outcome

CCC(=C(c1ccc(O)cc1)c1ccc(OCCN(C)C)cc1)c1ccccc1
inactive: [1] | [2] | [3] | [4]

CC(=O)NC1(c2cccc(F)c2)CCN(CC[C@@]2(c3ccc(Cl)c(Cl)c3)CN(c3ccccc3)C(=O)CO2)CC1
not listed: [8] | [9]
inactive: all other assays above

OC1CCC(C2CCCCC2)CC1 (configuration not stated)
not listed: [8] | [9]
inactive: all other assays above

CCOC(=O)CC(O)(CC(=O)OCC)C(=O)OCC
not listed: [6] | [8] | [9]
inactive: all other assays above

COCC(C)OCC(C)O (configuration not stated)
inactive: [5] | [1] | [2] | [3] | [4]

O=C(OCCOCCOC(=O)c1ccccc1)c1ccccc1
not listed: [1]
inactive: all other assays above

Cc1cc(C)c(O)c(C)c1
inactive: [1] | [2] | [6] | [7] | [4]
